Source: PubChem (National Center for Advancing Translational Sciences (NCATS))
An excerpt weighted towards active compounds, which were near 11% of everything screened.
HCV inhibitor – qHTS Assay for Inhibitors of Hepatitis C Virus (HCV); Huh7.5.1 HCVcc-Cre infection, luciferase reporter, 44 h; Potency, µM (highest dose often 41.8 µM), for inactives: at the top dose activity change, negative = inhibition, most hits filed as inhibitors; 340,000 compounds, 3.4% hits; note: % is set by controls: 0 for no effect and ±100 for the full control effect
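Infectious HCVcc-Cre (~0.5 moi) was added to cells just after compound, with cells seeded 4 h earlier at 1,000 per well. Luciferase activity after 44 h culture reported infection; substrate was incubated 15 min at room temperature before reading.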
Pf growth 96h – Primary qHTS for delayed death inhibitors of the malarial parasite plastid, 96 hour incubation; P. falciparum luciferase reporter growth, 96 h; Potency, µM (doses to about 28.7 µM), without a hit: at the top dose activity change, negative = inhibition, usual class: inhibitors; 320,000 compounds, 6.9% hits; note: % is set by controls: 0 for no effect and ±100 for the full control effect
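P. falciparum expressing integrated firefly luciferase grown in erythrocytes (2% hematocrit, 0.05% parasitemia final) with compounds for 96 hours at 37 C, 5% CO2. Growth inhibition read as loss of luminescence after adding luciferase detection reagent.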
VACV mCherry inh – qHTS for Stage-Specific Inhibitors of Vaccinia Orthopoxvirus: mCherry Reporter Primary qHTS; AID 720579, 2013; Potency, µM (highest dose often 36.5 µM), inactives show at the highest dose activity change, negative = inhibition, actives largely listed as inhibitors; 310,000 compounds, 0.63% hits; Vaccinia virus mCherry reporter infection, fluorescence; calls by dose curve; tested in A549 cells; note: % is set by controls: 0 for no effect and ±100 for the full control effect; nearly all actives have a fitted effect of over 35% in size
VACV Venus inh – qHTS for Stage-Specific Inhibitors of Vaccinia Orthopoxvirus: Venus Reporter Primary qHTS; Vaccinia virus Venus reporter expression, fluorescence; Potency, µM (doses to about 36.5 µM), inactives show at the top dose activity change, negative = inhibition, usual class: inhibitors; 330,000 compounds, 0.46% hits; AID 720580, 2013; calls by dose curve; tested in A549 cells; note: % is set by controls: 0 for no effect and ±100 for the full control effect; nearly all actives have a fitted effect of over 30% in size
Pf growth 48h – Primary qHTS for delayed death inhibitors of the malarial parasite plastid, 48 hour incubation; P. falciparum luciferase growth in erythrocytes, 48 h; AID 504832, 2011; 310,000 compounds, 5.9% hits; Potency, µM (doses to about 28.7 µM), for the others: at the top dose activity change, negative = inhibition, hits mostly inhibitors; note: % is set by controls: 0 for no effect and ±100 for the full control effect
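Here the parasites carry a stable luciferase gene and grow inside erythrocytes in Albumax-based RPMI medium with compound for one erythrocytic cycle. Activity is scored as loss of luminescent signal.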
NS1 function inh – qHTS Assay for Inhibitors of Influenza NS1 Protein Function. 270,000 compounds, 0.4% hits. Potency, µM (series often up to 46.1 µM), inactives show top-dose activity, positive = more growth; calls by dose curve; note: actives are rising curves; nearly all actives have a fitted effect of over 50% in size
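A cell-based growth assay was used: compounds that relieve NS1-induced slow growth of budding yeast raise OD600. Assay medium was yeast nitrogen base with ammonium sulphate and -URA supplement, pH 6.0, with 2% galactose.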
* = called active by the depositor; i = inactive; ? = inconclusive; . = no result shown; [ ] = remark or other dose. Unless noted, calls come from the whole dose curve; as a rule, active = well fitted inhibition curve with a large enough effect; inconclusive = small, poorly fitted or top-dose-only effect, or another doubt; inactive = no such curve, though single readings can be large or run the other way. Potency is the fitted concentration of half-maximal effect.

SMILES | HCV inhibitor | Pf growth 96h | VACV mCherry inh | VACV Venus inh | Pf growth 48h | NS1 function inh
CCC(C)Nc1nc(-c2cccc(OC)c2O)nc2ccccc12 (configuration not stated) | 2.5µM* | ? | ? | ? | -15% | 3%
CCC1CCCCN1CCCNC(=O)C1CCN(Cc2nc(-c3ccc(Cl)cc3)oc2C)CC1 (configuration not stated) | 1.4µM* | -11% | . | . | 5.2µM* | 4%
Cc1ccc(NC(=O)CN2C(=O)NC(C)(c3ccc(Cl)cc3)C2=O)cc1S(=O)(=O)N1CCOCC1 (configuration not stated) | 4% | ? | i | -22% | -20% | 8%
COc1ccc(C/C(N)=N/n2cnnc2)cc1 | 7% | -6% | -12% | 1% | 17% | 1%
COc1c(C)cc(C(=O)C2CCCN(S(=O)(=O)N(C)C)C2)cc1C (configuration not stated) | 8% | 2.9µM* | -8% | -7% | -15% | -10%
CCOc1ccc(NC(=O)/C=C/c2ccccc2)c([N+](=O)[O-])c1 | ? | 8.3µM* | -4% | -19% | 9.3µM* | -3%
Cc1ccc(CNC(=O)CSc2nnc(CNC(=O)c3ccc(F)cc3)o2)cc1 | . | . | -11% | 0% | . | .
COC1CCC(OC2CC(C3(C)CCC4(CC(O)C(C)C(C(C)/C=C(\C)C(=O)C(C)CC(C)C(=O)O)O4)O3)OC3(OC(C4OC(O)(CO)C(C)CC4C)CC3C)C2C)OC1C (configuration not stated) | 0.32µM* | . | 6.3µM* | 7.9µM* | . | .
Cc1c(Cl)cccc1NC(=S)NNc1ncc(C(F)(F)F)cc1Cl | ? | 9.3µM* | . | . | . | -7%
c1ccc(CC(Nc2ccccn2)c2ccccc2)cc1 (configuration not stated) | 6% | 15µM* | -11% | -13% | ? | .
O=C(CCC(=O)N/N=C/c1ccco1)N/N=C/c1ccco1 | 16% | 1% | -12% | 10% | 0% | 5%
COc1ccc(C(CNC(=O)c2cc3c(s2)CCC(C)C3)N2CCOCC2)cc1 (configuration not stated) | ? | ? | . | . | 12µM* | .
CCCOc1ccc(Br)cc1/C=N/O | 10µM* | 57% | . | ? | 33% | -44%
Cc1ccccc1COCCN1CCN(S(=O)(=O)c2ccccc2)CCC1=O | -5% | ? | -14% | -9% | ? | 1%
O=C(c1cc(-c2cccc(O)c2)on1)N1CCN(C(c2ccccc2)c2ccccc2)CC1 | ? | ? | . | . | 1.9µM* | -139%
CCOC(=O)c1ccc(NC(=O)N2CCc3ccccc32)cc1 | ? | . | . | . | 64% | -5%
Fc1ccc(-n2nnc(-c3cccnc3)n2)cc1 | 1% | 98% | i | -7% | 113% | -6%
CCOC(=O)/C(C#N)=C/c1cc(C)n(-c2ccccc2)c1C | 32µM* | -25% | -15% | -5% | . | 0%
Cc1ccc(CNC(=O)c2ccc(COc3ccccc3)cc2)cc1 | 4% | -10% | i | -14% | -5% | 3%
Cc1ccc(Nc2nc(-c3ccc(S(=O)(=O)N4CCOCC4)cc3)cs2)cc1Cl | 9% | -11% | ? | ? | 10µM* | 11%
COc1ccc(OC)c(NC(=O)CSc2ccc(-c3sc(C)nc3C)nn2)c1 | . | . | -8% | -8% | . | .
C=C(C(=O)c1ccccc1)C(C(=C)C(=O)c1ccccc1)c1ccc(OC)cc1 | 3.5µM* | ? | . | . | 2.1µM* | -3%
CN(Cc1ccccc1)Cc1nc2c(c(=O)n(C)c(=O)n2C)n1Cc1ccccc1Cl | ? | ? | . | . | . | -83%
Nn1cc(-c2ccccc2)nc1SCC(=O)NC1CCS(=O)(=O)C1 (configuration not stated) | 14% | 34% | -12% | -14% | . | -5%
O=C(Cn1c(=O)c2cccn2c2ccccc21)Nc1cc(F)ccc1F | 11µM* | -21% | 4% | 10% | -3% | 8%
SMILES | HCV inhibitor | Pf growth 96h | VACV mCherry inh | VACV Venus inh | Pf growth 48h | NS1 function inh
Nc1ccc(C(=O)n2c3ccccc3c3ccccc32)cc1 | ? | 2.3µM* | . | ? | -12% | 12%
CC(=O)c1ccc(-n2nnnc2SCC(=O)N2CCc3ccccc3C2)cc1 | -30% | . | -10% | -9% | ? | -39%
CCOC(=O)c1cc(-c2ccc(N3CCOCC3)cc2)nn1-c1ccccc1 | ? | ? | -5% | -25% | ? | -5%
Cc1cc(C)cc(NC(=O)N2CCN(C/C=C/c3ccccc3)CC2)c1 | -15% | 2.9µM* | -26% | -17% | -8% | -2%
Cc1ccc(N/C(N)=N/c2nc3c(c(=O)[nH]2)CCCC3)c(C)c1 | -2% | 71% | -2% | -9% | ? | 3%
CCC(=O)Nc1cccc(C(=O)/C=C/c2cc(Br)ccc2OC)c1 | 11µM* | . | ? | ? | ? | -128%
CSc1nnc(NC(=O)c2nc(S(=O)(=O)Cc3cccc(C)c3)ncc2Cl)s1 | 13µM* | ? | -7% | 2% | -32% | 16%
CCOC(=O)N1CCC(N2Cc3cccc(C(=O)N4CCN(c5cccc(Cl)c5)CC4)c3C2=O)CC1 | -3% | ? | . | . | -13% | .
CCCCCCN(C(=O)CCCCCN1C(=O)NC(c2ccc(-c3ccccc3)cc2)C(C(=O)OCc2ccccc2)=C1C)C(C)C(=O)NCCCC (configuration not stated) | -6%[8.37 µM] | 4.7µM* | . | . | ? | -5%
O=C1c2ccccc2C(=O)N1CC(=O)N1c2ccccc2Sc2ccccc21 | 10% | 41% | -9% | -6% | 3% | 3%
C=C(C(=O)c1ccccc1)C(C)C(=C)C(=O)c1ccccc1 | 14µM* | 10µM* | ? | ? | ? | -14%
O=C(c1c[nH]c2ccc(S(=O)(=O)N3CCC4(CC3)OCCO4)cc2c1=O)N1CCC2(CC1)OCCO2 | 18% | ? | 1% | -4% | 6% | .
COc1ccc([N+](=O)[O-])cc1N(CC(=O)NC1CCCC1)S(C)(=O)=O | 8% | 5% | -7% | 1% | 7% | 3%
CC(=O)Nc1ccc(S(=O)(=O)N2CCN(Cc3cccc([N+](=O)[O-])c3)CC2)cc1 | -28% | 1.7µM* | -29% | -5% | -5% | -10%
CCOC(=O)C1(CCOc2ccccc2)CCN(Cc2ccc(OCC)c(CO)c2)CC1 | 14µM* | . | . | . | . | .
